# Reference: PubChem BioAssay
# “And” between values parts separate entries of the source, which are not always exact repeats. Equal entries are not always repeated. Where a structure was tested more than once in an assay, its records may differ in their call. The source made the active and inactive calls.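 How the source made its calls, unless noted: active means normalized viability below 100% at a tested concentration; inactive means the rest.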
# Legend:
# [1] = compounds altering HSF1 focus formation in cells – imaging, Selleck Cancer Library (AID 1347162; in the data active means plate-normalised HSF1 focus index below about 0.46); details: human cells, HSF1 nuclear foci imaging, at 10 µM; SSMD: measured here: HSF1 foci SSMD mean; cell count: measured here: cell number; plate-normalised HSF1 focus index: stronger effect = lower value
# [2] = drug combination growth inhibition, ovarian cancer – cell-based, oncology-focused library, rucaparib conditional, profiling panel (AID 1508598); details: patient-derived ovarian cancer cells, CellTiter-Glo viability, 144 h, stronger effect = lower value
# [3] = blockers of cellular phospholipid synthesis – cell-based, LOPAC library, screen 4, primary screen (AID 1347384; call rule not given here); details: animal cells, phospholipid biosynthesis inhibition screen; at 10 µM
# [4] = P. berghei load reduction in hepatocytes – cell-based, HepG2, luciferase luminescence, HepG2 viability, primary screen (AID 624349; in the data active means parasite load remaining mostly below about 12%, no sharp cut-off; inactive means mostly above about 10%;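 further: 100% = mean of DMSO negative control wells on the same plate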); details: P. berghei liver stage in HepG2, luciferase luminescence, concentration not given here; parasite load remaining: stronger effect = lower value; viability: measured here: HepG2 viability without parasites
smiles,measurement,setting,value
N#CC[C@@H](C1CCCC1)n1cc(-c2ncnc3[nH]ccc23)cn1,SSMD,[1],2.05
same,cell count,[1],7030
same,plate-normalised HSF1 focus index,[1],1.12 (inactive)
same,viability,"[2]; at 0.000305 µM, OCI-C5x cells, with rucaparib 10 µM, 100% = cells with rucaparib alone",113% (inactive) and 107% (inactive)
same,viability,"[2]; at 0.000305 µM, OCI-C5x cells, without rucaparib",113% (inactive) and 115% (inactive)
same,viability,"[2]; at 0.000305 µM, OCI-P5x cells, with rucaparib 20 µM, 100% = cells with rucaparib alone",90.3% (active) and 57.2% (active)
same,viability,"[2]; at 0.000305 µM, OCI-P5x cells, without rucaparib",67.6% (active) and 15.7% (active)
same,viability,"[2]; at 0.00122 µM, OCI-C5x cells, with rucaparib 10 µM, 100% = cells with rucaparib alone",104% (inactive) and 71.4% (active)
same,viability,"[2]; at 0.00122 µM, OCI-C5x cells, without rucaparib",116% (inactive) and 58.3% (active)
same,viability,"[2]; at 0.00122 µM, OCI-P5x cells, with rucaparib 20 µM, 100% = cells with rucaparib alone",75.9% (active) and 50.4% (active)
same,viability,"[2]; at 0.00122 µM, OCI-P5x cells, without rucaparib",29.2% (active) and 17% (active)
same,viability,"[2]; at 0.00488 µM, OCI-C5x cells, with rucaparib 10 µM, 100% = cells with rucaparib alone",115% (inactive) and 102% (inactive)
same,viability,"[2]; at 0.00488 µM, OCI-C5x cells, without rucaparib",114% (inactive) and 116% (inactive)
same,viability,"[2]; at 0.00488 µM, OCI-P5x cells, with rucaparib 20 µM, 100% = cells with rucaparib alone",107% (inactive) and 105% (inactive)
same,viability,"[2]; at 0.00488 µM, OCI-P5x cells, without rucaparib",106% (inactive) and 105% (inactive)
same,viability,"[2]; at 0.0195 µM, OCI-C5x cells, with rucaparib 10 µM, 100% = cells with rucaparib alone",109% (inactive) and 100% (inactive)
same,viability,"[2]; at 0.0195 µM, OCI-C5x cells, without rucaparib",99.4% (active) and 104% (inactive)
same,viability,"[2]; at 0.0195 µM, OCI-P5x cells, with rucaparib 20 µM, 100% = cells with rucaparib alone",99.9% (active) and 99.8% (active)
same,viability,"[2]; at 0.0195 µM, OCI-P5x cells, without rucaparib",99.4% (active) and 104% (inactive)
same,viability,"[2]; at 0.0781 µM, OCI-C5x cells, with rucaparib 10 µM, 100% = cells with rucaparib alone",112% (inactive) and 100% (inactive)
same,viability,"[2]; at 0.0781 µM, OCI-C5x cells, without rucaparib",113% (inactive) and 109% (inactive)
same,viability,"[2]; at 0.0781 µM, OCI-P5x cells, with rucaparib 20 µM, 100% = cells with rucaparib alone",100% (inactive) and 96.9% (active)
same,viability,"[2]; at 0.0781 µM, OCI-P5x cells, without rucaparib",101% (inactive) and 102% (inactive)
same,viability,"[2]; at 0.313 µM, OCI-C5x cells, with rucaparib 10 µM, 100% = cells with rucaparib alone",105% (inactive) and 98.1% (active)
same,viability,"[2]; at 0.313 µM, OCI-C5x cells, without rucaparib",106% (inactive) and 111% (inactive)
same,viability,"[2]; at 0.313 µM, OCI-P5x cells, with rucaparib 20 µM, 100% = cells with rucaparib alone",100% (inactive) and 90.7% (active)
same,viability,"[2]; at 0.313 µM, OCI-P5x cells, without rucaparib",96.4% (active) and 98.4% (active)
same,viability,"[2]; at 1.25 µM, OCI-C5x cells, with rucaparib 10 µM, 100% = cells with rucaparib alone",117% (inactive) and 101% (inactive)
same,viability,"[2]; at 1.25 µM, OCI-C5x cells, without rucaparib",108% (inactive) and 109% (inactive)
same,viability,"[2]; at 1.25 µM, OCI-P5x cells, with rucaparib 20 µM, 100% = cells with rucaparib alone",97.5% (active) and 88.1% (active)
same,viability,"[2]; at 1.25 µM, OCI-P5x cells, without rucaparib",96% (active) and 91.3% (active)
same,viability,"[2]; at 5 µM, OCI-C5x cells, with rucaparib 10 µM, 100% = cells with rucaparib alone",133% (inactive) and 122% (inactive)
same,viability,"[2]; at 5 µM, OCI-C5x cells, without rucaparib",115% (inactive) and 130% (inactive)
same,viability,"[2]; at 5 µM, OCI-P5x cells, with rucaparib 20 µM, 100% = cells with rucaparib alone",83.7% (active) and 82.4% (active)
same,viability,"[2]; at 5 µM, OCI-P5x cells, without rucaparib",86.9% (active) and 86.2% (active)
CCN(CC)c1ncnc2c1ncn2[C@@H]1O[C@H](COP(=O)(O)OP(=O)(O)C(Br)(Br)P(=O)(O)O)[C@@H](O)[C@H]1O,outcome,[3],inactive
N#C/C(=C1/Nc2ccccc2S1)c1ccnc(NCCc2cccnc2)n1,parasite load remaining,[4],18.8% (inactive)
same,viability,[4],85.6%
same,SSMD,[1],2.72
same,cell count,[1],6770
same,plate-normalised HSF1 focus index,[1],1.16 (inactive)
C[C@@H]1CCN(C(=O)C(CCCN=C(N)N)NS(=O)(=O)c2cccc3c2NC[C@H](C)C3)C(C(=O)O)C1 (stereo partly specified),outcome,[3],inactive
C=CC1=C(C)c2cc3[nH]c(cc4nc(cc5[nH]c(cc1n2)c(C)c5CCC(=O)O)C(CCC(=O)O)=C4C)c(C)c3C=C,outcome,[3],inactive
NC(=S)c1ccc[n+]([C@@H]2O[C@@H](COP(=O)(O)OP(=O)(O)OC[C@H]3O[C@@H](n4cnc5c(N)ncnc54)C(OP(=O)(O)O)[C@H]3O)C(O)C2O)c1 (stereo partly specified),outcome,[3],inactive
CO[C@H]1C[C@@H]2CC[C@@H](C)[C@@](O)(O2)C(=O)C(=O)N2CCCC[C@H]2C(=O)O[C@H]([C@@H](C)C[C@@H]2CC[C@@H](OCCO)[C@H](OC)C2)CC(=O)[C@H](C)/C=C(\C)[C@@H](O)[C@@H](OC)C(=O)[C@H](C)C[C@H](C)/C=C/C=C/C=C/1C,SSMD,[1],2.84
same,cell count,[1],6750
same,plate-normalised HSF1 focus index,[1],1.15 (inactive)
CO/N=C(\C(=O)N[C@@H]1C(=O)N2C(C(=O)O)=C(CSc3nc(=O)c(=O)[nH]n3C)CSC12)c1csc(N)n1 (stereo partly specified),outcome,[3],inactive
CC1=NN(c2ccc(C(=O)O)cc2)C(=O)/C1=C\c1ccc(-c2cc(C)c(C)cc2[N+](=O)[O-])o1,SSMD,[1],1.04
same,cell count,[1],6690
same,plate-normalised HSF1 focus index,[1],1.07 (inactive)
OC[C@H]1O[C@@H](n2cnc3c2NC=NC[C@H]3O)CC1O (stereo partly specified),SSMD,[1],3.2
same,cell count,[1],7070
same,plate-normalised HSF1 focus index,[1],1.17 (inactive)
N[C@H](C(=O)O)[C@H](O)c1ccc(O)c(O)c1,outcome,[3],inactive
CCCCCCCCCCCCCCCCCCOP(=O)(O)OC1CC[N+](C)(C)CC1,SSMD,[1],-3.23
same,cell count,[1],7160
same,plate-normalised HSF1 focus index,[1],0.793 (inactive)
CC[N+](CC)(CC)CC,outcome,[3],inactive
C[N+]1(C)C2CC(OC(=O)[C@H](CO)c3ccccc3)CC1C1OC12 (stereo partly specified),outcome,[3],inactive
NC(=O)c1cc[n+](CC2=C(C(=O)O)N3C(=O)[C@@H](NC(=O)[C@@H](c4ccccc4)S(=O)(=O)O)[C@H]3SC2)cc1,outcome,[3],inactive
